Experiment [1] in a line: inhibitors of TNFa-induced NFkB p65 translocation, primary screen, imaging, HUVEC, MLSMR starter and 10KST1 sets (AID 438;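 active = inhibition above 20% together with a positive visual image hit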;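 note: compound added about 3h40 before a 20 min TNFalpha stimulation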;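 for inhibition: signal is the nuclear over cytoplasmic p65 intensity ratio per well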). Particulars: HUVEC TNFa-induced p65 nuclear translocation; cell count: measured here: nuclei count (cytotoxicity indicator), at 2.08 µM; inhibition: at 2 µM, stronger effect = higher value, 0% TNFa-plus-vehicle, 100% no-TNFa wells.
The nature of experiment [2]: inhibitors of mutant huntingtin aggregation, primary screen, imaging, exon1htt(103Q)mCFP cells, high-content imaging (AID 483;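 active = visual image review flags a hit and inhibition of aggregation exceeds 20%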;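 note: compound exposure lasted 3 days before fixation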;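 for nuclei count: percent of the per-plate median nuclei count of sample wells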). As to conditions: exon1htt(103Q)mCFP cell line, aggregate imaging, at 2 µM; inhibition of aggregation: stronger effect = higher value; nuclei count: measured here: cell count, toxicity.
A short description of experiment [3]: inhibitors of E-selectin induction by TNFa, primary screen, imaging, HUVEC, immunofluorescence, MLSMR starter and 10KST1 sets (AID 487;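 active = visually confirmed hit in the image check and inhibition above 20%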;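 for inhibition: signal is fraction of cell area covered by stained E-selectin grains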;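 for nuclei count: 100% = median nuclei count of all wells on the same plate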). Particulars: HUVEC TNFalpha-induced E-selectin immunofluorescence imaging, at 2 µM; inhibition: stronger effect = higher value; nuclei count: measured here: cell number, toxicity.
The target in experiment [4] is Voltage-gated potassium channel subunit beta-2 (Rattus norvegicus) (UniProt P62483). As to the kind of experiment: KvBeta enzyme negative modulators, primary screen, biochemical, NADPH fluorescence (AID 622;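 active = fluorescence slope higher than the sample average by over 3 SD, cut at about -0.22 in these data, passing the limit was not always enough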;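 note: slope of raw intensity against log time taken from 70 to 1610 s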). As to conditions: recombinant KvBeta, 4-cyanobenzaldehyde reduction, at 10 µM, stronger effect = higher value.
Voltage-gated potassium channel subunit beta-2 (Rattus norvegicus), sequence (P62483 whole entry, looked up): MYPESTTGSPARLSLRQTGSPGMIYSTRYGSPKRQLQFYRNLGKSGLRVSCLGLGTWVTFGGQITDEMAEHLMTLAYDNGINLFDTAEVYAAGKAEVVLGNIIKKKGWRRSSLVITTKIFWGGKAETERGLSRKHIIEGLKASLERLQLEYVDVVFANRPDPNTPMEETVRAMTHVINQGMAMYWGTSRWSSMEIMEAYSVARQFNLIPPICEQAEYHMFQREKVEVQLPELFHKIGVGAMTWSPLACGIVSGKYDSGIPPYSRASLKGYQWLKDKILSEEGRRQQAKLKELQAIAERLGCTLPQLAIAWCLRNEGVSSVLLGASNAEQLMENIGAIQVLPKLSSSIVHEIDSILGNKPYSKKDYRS
Experiment [5] has the same target. As to the kind of experiment: KvBeta positive modulators, primary screen, biochemical, NADPH fluorescence (AID 623;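 active = NADPH fluorescence slope more negative than the mean of all samples by about 3 SD, 99.7% confidence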;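 note: fluorescence intensity change per second fitted from 20 to 320 s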). As to conditions: Recombinant KvBeta, NADPH fluorescence decrease slope, 10 min; at 10 µM; stronger effect = lower value.
Experiment [6] deals with Alpha-2C adrenergic receptor (Homo sapiens) (UniProt P18825). As to the kind of experiment: modulators of alpha2C/GIRK thallium flux, primary screen, cell-based, HEK293 alpha2C/GIRK1/2 (AID 624).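 Note: slope of fluorescence ratio to pre-addition baseline per second over 15 to 24 s.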 Particulars: thallium flux BTC fluorescence, at 10 µM, actives lie on both sides.
Alpha-2C adrenergic receptor (Homo sapiens), sequence (P18825 whole entry, looked up): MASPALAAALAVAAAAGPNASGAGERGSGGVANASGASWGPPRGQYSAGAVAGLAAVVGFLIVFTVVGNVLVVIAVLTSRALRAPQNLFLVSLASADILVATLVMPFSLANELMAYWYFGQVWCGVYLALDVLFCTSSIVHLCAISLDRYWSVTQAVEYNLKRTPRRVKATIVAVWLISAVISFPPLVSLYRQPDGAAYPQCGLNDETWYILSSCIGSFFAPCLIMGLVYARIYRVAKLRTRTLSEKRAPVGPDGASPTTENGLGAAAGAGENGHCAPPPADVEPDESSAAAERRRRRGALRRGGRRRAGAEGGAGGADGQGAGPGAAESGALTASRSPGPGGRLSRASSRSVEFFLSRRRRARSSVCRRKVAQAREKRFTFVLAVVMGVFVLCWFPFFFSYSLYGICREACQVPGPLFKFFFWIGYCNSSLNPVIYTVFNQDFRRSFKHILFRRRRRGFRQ
Experiment [7] is described as follows: inhibitors of Sendai virus-induced IRF3 signaling, primary screen, TLR/RLR signaling modifier project, cell-based, Sendai virus stimulus, luciferase, 10K MLSCN set (AID 602276;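 active = inhibition at or above 50% at 10 µM; inactive = inhibition below 50%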;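 note: firefly luciferase from ISG56 promoter only with Renilla not read in this screen; 0% = Sendai virus plus DMSO and 100% = medium plus DMSO without virus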). Particulars: HEK293 RL24 IRF3 luciferase reporter, at 10 µM, stronger effect = higher value. For orientation: In a reporter assay the amount or activity of a reporter protein is the signal.
Experiment [8] is described as follows: inhibitors of poly I:C-induced TLR3 signaling, primary screen, cell-based, poly I:C stimulus, luciferase, 10K MLSCN set (AID 602277;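 active = inhibition of the reporter signal at or above 50%; inactive = inhibition below 50%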). Particulars: HEK293-TLR3 RL24 IRF3 luciferase reporter, at 10 µM, stronger effect = higher value.

Molecules are shown by their SMILES. Activity calls are given as the source filed them.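 Rule for the calls, unless noted: active = fluorescence slope after compound addition differing from the mean of all screened samples at 99.7% confidence, in either direction; inactive = the rest.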

Broadly, the inhibition is the change of the read-out against control, counted positive when it falls. Regarding `Cc1ccc(O)c(-c2cc3ccccc3[nH]2)c1`, in experiment [1], the cell count was determined as 616. In addition, the inhibition was -4.8% (inactive) in experiment [1], -37.9% (inactive) in experiment [3], -4.2% (inactive) in experiment [7] and -87.3% (inactive) in experiment [8]. Further, the inhibition of aggregation in experiment [2] was 20% (inactive). Moreover, the values for the nuclei count in experiment [2] and in experiment [3] were 98.8% and 109%, respectively. Also, in experiment [4], the fluorescence slope was -0.46 (inactive). Further, the NADPH fluorescence slope in experiment [5] was -3.3e-05 (inactive). Besides, the slope in experiment [6] is 0.00556 (inactive).

For `CN(C)c1ccc(/C=C/c2ccncc2)cc1`, in experiment [1], the cell count came to 311. Further, the inhibition in experiment [1] is -5.5% (inactive); in experiment [3], -76.4% (inactive); in experiment [7], -62.5% (inactive); in experiment [8], -181% (inactive). For the same compound, the inhibition of aggregation in experiment [2] is 22.3% (inactive). In addition, the nuclei count was found to be 83.5% in experiment [2] and 87.8% in experiment [3]. The fluorescence slope in experiment [4] was -0.382 (inactive). The NADPH fluorescence slope in experiment [5] is 1.7e-05 (inactive). The slope in experiment [6] was 0.00338 (inactive).

As for `CC(=O)Nc1c2c(nn1-c1ccc(C)cc1C)CSC2`, the cell count in experiment [1] was 570. Further, the inhibition in experiment [1] is 0.9% (inactive); in experiment [3], 33.7% (inactive); in experiment [7], -12.5% (inactive); in experiment [8], -10.7% (inactive). Further, in experiment [2], the inhibition of aggregation is 9.6% (inactive). Besides, the results for the nuclei count in experiment [2] and in experiment [3] were 95.7% and 103%, respectively. Further, the fluorescence slope in experiment [4] was -0.562 (inactive). Moreover, in experiment [5], the NADPH fluorescence slope is -5.2e-05 (inactive). Besides, the slope in experiment [6] is 0.00674 (inactive).

Turning to `COCCNC(=O)CCc1nc(-c2ccccc2)no1`, the cell count in experiment [1] amounted to 294. Also, the inhibition is -5% (inactive) in experiment [1], -98.3% (inactive) in experiment [3], 18.6% (inactive) in experiment [7] and 16.3% (inactive) in experiment [8]. Besides, in experiment [2], the inhibition of aggregation is -9.3% (inactive). In addition, the nuclei count in experiment [2] came out at 103%; in experiment [3], 123%. In experiment [4], the fluorescence slope is -0.504 (inactive). Besides, the NADPH fluorescence slope in experiment [5] was 2.6e-05 (inactive). Besides, the slope in experiment [6] was 0.00646 (inactive).

In the case of `COC(=O)CCSCc1cn2cc(Cl)ccc2n1`, the cell count in experiment [1] stood at 373. Moreover, the inhibition was 2.8% (inactive) in experiment [1], -85.2% (inactive) in experiment [3], 18.6% (inactive) in experiment [7] and 56.9% (active) in experiment [8]. In experiment [2], the inhibition of aggregation was -26.9% (inactive). In addition, the nuclei count in experiment [2] is 103%; in experiment [3] it was 112%. Besides, the fluorescence slope in experiment [4] was -0.509 (inactive). For the same compound, the NADPH fluorescence slope in experiment [5] was -1.7e-05 (inactive). In addition, in experiment [6], the slope is 0.00629 (inactive).

As for `CCOC(=O)N1CCN(C(=O)COc2ccc(Br)cc2Cl)CC1`, the cell count in experiment [1] was found to be 317. Further, the inhibition was 2% (inactive) in experiment [1], -27.2% (inactive) in experiment [3], 6.45% (inactive) in experiment [7] and 30.7% (inactive) in experiment [8]. The inhibition of aggregation in experiment [2] was -6.6% (inactive). The figures for the nuclei count in experiment [2] and in experiment [3] were 98.4% and 118%, respectively. Also, the fluorescence slope in experiment [4] was -0.445 (inactive). In addition, the NADPH fluorescence slope in experiment [5] is -5.1e-05 (inactive). The slope in experiment [6] was 0.00378 (inactive).

Regarding `O=C(O)c1ccc(COc2c(F)c(F)cc(F)c2F)cc1`, the cell count in experiment [1] amounted to 611. The inhibition is -0.8% (inactive) in experiment [1], -50.1% (inactive) in experiment [3], 8.32% (inactive) in experiment [7] and 8.92% (inactive) in experiment [8]. The inhibition of aggregation in experiment [2] is 27.2% (inactive). Further, the nuclei count in experiment [2] was determined as 102%; in experiment [3], 107%. Further, the fluorescence slope in experiment [4] was -0.453 (inactive). Besides, the NADPH fluorescence slope in experiment [5] was -1.9e-05 (inactive). Further, the slope in experiment [6] is 0.00642 (inactive).

On to `COc1ccc(CCn2c(-c3ccco3)nc3nc4ccccc4nc32)cc1`, for which the cell count in experiment [1] amounted to 806. For the same compound, the inhibition was -5.6% (inactive) in experiment [1], -25.4% (inactive) in experiment [3], 18.8% (inactive) in experiment [7] and -6.71% (inactive) in experiment [8]. The inhibition of aggregation in experiment [2] was -7.3% (inactive). For the same compound, the figures for the nuclei count in experiment [2] and in experiment [3] were 101% and 115%, respectively. The fluorescence slope in experiment [4] is -0.445 (inactive). Also, the NADPH fluorescence slope in experiment [5] is -3.4e-05 (inactive). The slope in experiment [6] was 0.00679 (inactive).

As for `CCCc1cc(=O)[nH]c(Nc2ccc(OC)c(Cl)c2)n1`, the cell count in experiment [1] came to 238. For the same compound, the inhibition is -0.8% (inactive) in experiment [1], 25.7% (inactive) in experiment [3], -1.81% (inactive) in experiment [7] and 46.2% (inactive) in experiment [8]. The inhibition of aggregation in experiment [2] was 17.6% (inactive). Besides, the results for the nuclei count in experiment [2] and in experiment [3] were 88.1% and 70.9%, respectively. For the same compound, in experiment [4], the fluorescence slope is -0.478 (inactive). For the same compound, in experiment [5], the NADPH fluorescence slope is -8.5e-06 (inactive). Also, the slope in experiment [6] is 0.00603 (inactive).

`CC(=O)CCc1c(C)[nH]c2ccccc2c1=O`: the cell count in experiment [1] was 360. For the same compound, the inhibition is 9.1% (inactive) in experiment [1], -3.8% (inactive) in experiment [3], -9.69% (inactive) in experiment [7] and -2.97% (inactive) in experiment [8]. In addition, in experiment [2], the inhibition of aggregation was -8.9% (inactive). The figures for the nuclei count in experiment [2] and in experiment [3] were 123% and 102%, respectively. In experiment [4], the fluorescence slope is -0.523 (inactive). In experiment [5], the NADPH fluorescence slope is 6.6e-05 (inactive). Moreover, in experiment [6], the slope is 0.00588 (inactive).

In the case of `c1ccc(-n2ncc3c(N4CCCCC4)ncnc32)cc1`, the cell count in experiment [1] is 655. The inhibition was -3.9% (inactive) in experiment [1], -21.5% (inactive) in experiment [3], 49.8% (inactive) in experiment [7] and 10.6% (inactive) in experiment [8]. Besides, the inhibition of aggregation in experiment [2] is -2.1% (inactive). For the same compound, the nuclei count in experiment [2] came out at 108%; in experiment [3], 118%. For the same compound, in experiment [4], the fluorescence slope is -0.574 (inactive). In addition, the NADPH fluorescence slope in experiment [5] was -3.8e-05 (inactive). Moreover, the slope in experiment [6] is 0.0073 (inactive).

On to `Cn1c(=O)c(=O)n(C)c2cc(S(=O)(=O)N3CCN(c4cccc(C(F)(F)F)c4)CC3)ccc21`, for which the cell count in experiment [1] worked out at 334. Moreover, the inhibition in experiment [1] is -2.2% (inactive); in experiment [3] it was -12.6% (inactive); in experiment [7] it was 1.46% (inactive); in experiment [8], 13.1% (inactive). Also, the inhibition of aggregation in experiment [2] was -18.8% (inactive). Also, the figures for the nuclei count in experiment [2] and in experiment [3] were 107% and 104%, respectively. Also, in experiment [4], the fluorescence slope was -0.354 (inactive). Further, the NADPH fluorescence slope in experiment [5] is 1.2e-05 (inactive). Besides, in experiment [6], the slope is 0.00616 (inactive).

With `CCOC(=O)c1c(NC(=O)c2ccn(CC)n2)sc2c1CCCC2`, the cell count in experiment [1] is 680. Besides, the inhibition was -10.9% (inactive) in experiment [1], -71.6% (inactive) in experiment [3], 3.28% (inactive) in experiment [7] and -1.94% (inactive) in experiment [8]. Also, the inhibition of aggregation in experiment [2] was -3.6% (inactive). For the same compound, the values for the nuclei count in experiment [2] and in experiment [3] were 97.6% and 114%, respectively. Also, the fluorescence slope in experiment [4] was -0.123 (inactive). The NADPH fluorescence slope in experiment [5] was -1.5e-06 (inactive). Further, the slope in experiment [6] was 0.00291 (inactive).

Take `COC(=O)C1=C(C)NC2=C(C(=O)CCC2)C1c1coc2ccccc2c1=O` (centres undefined): in experiment [1], the cell count turned out to be 322. The inhibition in experiment [1] was -2.1% (inactive); in experiment [3] it was -47.5% (inactive); in experiment [7] it was 16.4% (inactive); in experiment [8] it was 48.4% (inactive). Besides, the inhibition of aggregation in experiment [2] was 14.4% (inactive). For the same compound, the nuclei count in experiment [2] was 98.3%; in experiment [3], 111%. In addition, the fluorescence slope in experiment [4] is -0.244 (inactive). In experiment [5], the NADPH fluorescence slope is 7.1e-06 (inactive). Besides, the slope in experiment [6] is 0.00668 (inactive).

For the origin of these results see PubChem BioAssay.
